Measurements: PubChem BioAssay
For some assays here: Potency and affinity values are given separately. Activity calls are given as the source filed them. Unless noted, how the calls were made is not given here.

Columns and labels:
[1] = antimalarial activity against Dd2 strain (AID 2302;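 active means growth inhibition above 50% at the single 2 µM test dose, taken to imply half-maximal potency below 2 µM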;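 further: 0% = DMSO untreated growth and 100% = chloroquine plus artemisinin killed control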); settings: P. falciparum Dd2 in RBCs, LDH growth readout, 72 h; at 2 µM; hits give high values
[2] = human hepatoma cell viability loss – ATP luminescence, cytotoxicity control for P. falciparum antimalarial project, primary screen (AID 2303;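 active means inhibition above 50%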;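 further: 0% = DMSO wells and 100% = digitonin-killed cells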); settings: HepG2 viability, 24-48 h, at 10 µM, hits give high values
[3] = biological target: L-lactate dehydrogenase (Plasmodium falciparum (isolate CDC / Honduras)) (UniProt Q27743); experiment: PfLDH activity inhibition – cell lysate, 3D7 strain, counter-screen for P. falciparum growth inhibition project (AID 2304);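 further: 0% = vehicle and 100% = reference inhibitor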; settings: P. falciparum 3D7 crude extract, LDH APAD/NBT absorbance; at 2 µM; hits give high values
L-lactate dehydrogenase (Plasmodium falciparum (isolate CDC / Honduras)), sequence (Q27743 whole entry, looked up): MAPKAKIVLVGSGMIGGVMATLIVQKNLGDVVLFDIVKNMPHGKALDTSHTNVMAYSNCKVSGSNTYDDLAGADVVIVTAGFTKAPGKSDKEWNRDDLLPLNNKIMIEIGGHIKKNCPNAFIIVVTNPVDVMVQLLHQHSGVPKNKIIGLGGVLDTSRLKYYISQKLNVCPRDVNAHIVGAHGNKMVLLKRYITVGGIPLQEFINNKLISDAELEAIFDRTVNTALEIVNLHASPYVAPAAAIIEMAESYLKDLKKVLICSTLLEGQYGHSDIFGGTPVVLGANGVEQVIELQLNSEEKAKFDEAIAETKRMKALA

[4] = inhibition of 3D7 malaria parasite growth – strain 3D7 (AID 2306);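 further: 0% = DMSO wells and 100% = chloroquine plus artemisinin control wells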; settings: P. falciparum 3D7 erythrocytic growth, LDH absorbance, 72 h; at 2 µM; hits give high values
[5] = biological target: Calcium-dependent protein kinase 1 (Plasmodium falciparum (isolate 3D7)) (UniProt P62344); experiment: PfCDPK1 kinase inhibitors, biochemical, TCAMS library (AID 1159585; cut-off not given, nearly all actives have IC50 up to about 0.98 µM;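 further: inhibitors leave more ATP so luminescence rises with inhibition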); settings: recombinant PfCDPK1, Kinase-Glo ATP depletion luminescence
Calcium-dependent protein kinase 1 (Plasmodium falciparum (isolate 3D7)), sequence (P62344 whole entry, looked up): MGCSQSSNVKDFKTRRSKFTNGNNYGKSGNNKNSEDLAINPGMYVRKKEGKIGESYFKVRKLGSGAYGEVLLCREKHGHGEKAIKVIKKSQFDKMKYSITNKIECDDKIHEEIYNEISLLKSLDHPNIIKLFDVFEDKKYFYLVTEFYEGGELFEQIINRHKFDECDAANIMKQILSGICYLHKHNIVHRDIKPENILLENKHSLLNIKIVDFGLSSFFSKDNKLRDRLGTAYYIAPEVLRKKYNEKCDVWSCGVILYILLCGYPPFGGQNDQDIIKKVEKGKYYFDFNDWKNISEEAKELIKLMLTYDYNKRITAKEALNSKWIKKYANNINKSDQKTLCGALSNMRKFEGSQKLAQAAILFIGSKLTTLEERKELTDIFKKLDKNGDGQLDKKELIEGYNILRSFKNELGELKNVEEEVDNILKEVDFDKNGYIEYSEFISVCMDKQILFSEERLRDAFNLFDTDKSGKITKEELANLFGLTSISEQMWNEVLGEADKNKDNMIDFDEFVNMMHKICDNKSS

[6] = biological target: Plasmodium falciparum protein kinase 6 (PK6, PF3D7_1337100) (UniProt Q8IDW1); experiment: PfPK6 kinase inhibitors, biochemical, TCAMS library (AID 1159586); settings: recombinant PfPK6, Kinase-Glo ATP depletion luminescence
Plasmodium falciparum protein kinase 6 (PK6, PF3D7_1337100), sequence (Q8IDW1 1-305): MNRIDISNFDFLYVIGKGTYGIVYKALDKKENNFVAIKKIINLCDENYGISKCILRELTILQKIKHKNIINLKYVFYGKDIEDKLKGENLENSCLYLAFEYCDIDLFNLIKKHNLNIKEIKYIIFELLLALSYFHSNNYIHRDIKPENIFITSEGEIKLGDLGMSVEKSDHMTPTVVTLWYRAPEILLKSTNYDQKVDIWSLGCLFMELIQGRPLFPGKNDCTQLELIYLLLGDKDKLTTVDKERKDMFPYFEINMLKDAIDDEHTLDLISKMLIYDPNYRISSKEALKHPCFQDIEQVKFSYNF

[7] = biological target: Protein kinase 7 (PK7), Plasmodium falciparum 3D7 (PF3D7_0213400) (UniProt Q7YTF7); experiment: inhibition of Plasmodium PK7 catalytic activity – biochemical, TCAMS antimalarial set, Kinase-Glo luminescence (AID 1159587); settings: recombinant PfPK7, Kinase-Glo ATP depletion luminescence
Protein kinase 7 (PK7), Plasmodium falciparum 3D7 (PF3D7_0213400), sequence (Q7YTF7 1-343): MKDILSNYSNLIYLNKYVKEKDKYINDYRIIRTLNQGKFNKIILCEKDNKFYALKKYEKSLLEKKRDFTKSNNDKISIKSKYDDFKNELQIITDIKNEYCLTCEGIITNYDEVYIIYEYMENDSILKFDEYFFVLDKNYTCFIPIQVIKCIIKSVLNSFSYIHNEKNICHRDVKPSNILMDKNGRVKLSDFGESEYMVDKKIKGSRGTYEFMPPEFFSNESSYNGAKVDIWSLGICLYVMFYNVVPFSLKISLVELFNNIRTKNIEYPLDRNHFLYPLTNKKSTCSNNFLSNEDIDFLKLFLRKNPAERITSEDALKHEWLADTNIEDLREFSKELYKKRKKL

[8] = biological target: Calcium-dependent protein kinase 4 (Plasmodium falciparum (isolate 3D7)) (UniProt Q8IBS5); experiment: PfCDPK4 kinase inhibitors, biochemical, TCAMS library (AID 1159588; cut-off not given, nearly all actives have IC50 up to about 0.91 µM); settings: recombinant PfCDPK4, Kinase-Glo ATP depletion luminescence
Calcium-dependent protein kinase 4 (Plasmodium falciparum (isolate 3D7)), sequence (Q8IBS5 whole entry, looked up): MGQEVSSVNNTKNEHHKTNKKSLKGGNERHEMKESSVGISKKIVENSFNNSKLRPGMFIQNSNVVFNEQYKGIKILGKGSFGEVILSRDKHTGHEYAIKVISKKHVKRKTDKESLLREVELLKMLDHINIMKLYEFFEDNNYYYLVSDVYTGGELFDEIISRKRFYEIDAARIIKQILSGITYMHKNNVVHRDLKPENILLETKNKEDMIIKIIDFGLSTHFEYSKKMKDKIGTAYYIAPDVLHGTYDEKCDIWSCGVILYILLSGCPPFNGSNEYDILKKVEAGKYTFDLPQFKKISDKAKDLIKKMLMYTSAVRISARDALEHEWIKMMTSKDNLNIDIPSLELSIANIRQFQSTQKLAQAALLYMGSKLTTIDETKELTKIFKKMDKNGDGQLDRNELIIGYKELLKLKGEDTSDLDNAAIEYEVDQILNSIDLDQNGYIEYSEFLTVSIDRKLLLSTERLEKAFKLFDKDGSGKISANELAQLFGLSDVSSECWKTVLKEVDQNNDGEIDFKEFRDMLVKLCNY

O=C(Nc1cccc(-c2ccc(-c3nc4ccccc4[nH]3)cc2)c1)c1ccncc1
active: growth inhibition [1] 58% | growth inhibition [4] 100%
inactive: inhibition [2] 30% | inhibition [3] -1% | outcome [5] | outcome [6] | outcome [7] | outcome [8]

N#Cc1ccc(N2CCN(Cc3ccc(-c4ccc(-c5nc6ccccc6[nH]5)s4)cc3)CC2)nc1
active: growth inhibition [1] 63% | growth inhibition [4] 99%
inactive: inhibition [2] 17% | inhibition [3] 2% | outcome [5] | outcome [6] | outcome [7] | outcome [8]

COc1ccc2c(=O)c(C3CCC(c4ccc(Cl)cc4)CC3)c(C)[nH]c2c1 (stereo not given)
inactive: inhibition [2] 2% | inhibition [3] 1% | outcome [5] | outcome [6] | outcome [7] | outcome [8]
active: growth inhibition [1] 84% | growth inhibition [4] 97%

Cc1cc(NC(=O)Nc2ccc(Oc3ccccc3)cc2)c2ccccc2n1
active: growth inhibition [4] 91%
inactive: growth inhibition [1] 28% | inhibition [2] 2% | inhibition [3] 4% | outcome [5] | outcome [6] | outcome [7] | outcome [8]

c1ccc(COc2ccc(COc3ccc(Cn4ccnc4)cc3)cc2)cc1
inactive: growth inhibition [1] 45% | inhibition [2] 9% | inhibition [3] 0% | outcome [5] | outcome [6] | outcome [7] | outcome [8]
active: growth inhibition [4] 86%

CCCCCCN1CCCN(Cc2ccc(C(=O)Nc3ccc(C(C)C)cc3)cc2)CC1
inactive: inhibition [2] 40% | inhibition [3] -4% | outcome [5] | outcome [6] | outcome [7] | outcome [8]
active: growth inhibition [1] 50% | growth inhibition [4] 93%

CCOc1cccc(C2c3c(oc4ccccc4c3=O)C(=O)N2CCN(CC)CC)c1 (stereo not given)
inactive: inhibition [2] 5% | inhibition [3] -2% | outcome [5] | outcome [6] | outcome [7] | outcome [8]
active: growth inhibition [1] 66% | growth inhibition [4] 100%

CC(C)(C)CNc1noc(-c2sccc2Br)n1
inactive: inhibition [2] 4% | inhibition [3] -7% | outcome [5] | outcome [6] | outcome [7] | outcome [8]
active: growth inhibition [1] 71% | growth inhibition [4] 82%

COc1ccc(NC(=O)Nc2ccc(-c3ccc(-c4nc5c(C)cccc5[nH]4)s3)cc2)cc1
active: growth inhibition [1] 96% | inhibition [2] 74% | growth inhibition [4] 100%
inactive: inhibition [3] 3% | outcome [5] | outcome [6] | outcome [7] | outcome [8]

Cc1nc(-c2cccc(C(=O)N(Cc3cncn3Cc3cccc(C(F)(F)F)c3)CC3CC3)c2)cs1
inactive: growth inhibition [1] 17% | inhibition [2] 7% | inhibition [3] 4% | outcome [5] | outcome [6] | outcome [7] | outcome [8]
active: growth inhibition [4] 97%

COC(=O)c1cc(/C(C)=N/Nc2nc3ccccc3[nH]2)ccc1O
active: growth inhibition [1] 75% | growth inhibition [4] 101%
inactive: inhibition [2] 9% | inhibition [3] -1% | outcome [5] | outcome [6] | outcome [7] | outcome [8]

CC(C)CNCc1ccc(-c2cccc(CN(CCCN3CCN(C)CC3)C(=O)/C=C/c3ccccc3)c2)cc1
active: growth inhibition [1] 93% | growth inhibition [4] 95%
inactive: inhibition [2] 43% | inhibition [3] 0% | outcome [5] | outcome [6] | outcome [7] | outcome [8]

CN(C)CCOc1ccc2c(c1)OC(C)(C)C=C2c1cccc2ccccc12
inactive: growth inhibition [1] 48% | inhibition [3] -2% | outcome [5] | outcome [6] | outcome [7] | outcome [8]
active: inhibition [2] 66% | growth inhibition [4] 95%

CC(C)=CCN1CCC(C(=O)Nc2ccc(-c3nc4ccccc4[nH]3)cc2)CC1
active: growth inhibition [4] 95%
inactive: growth inhibition [1] -1% | inhibition [2] -2% | inhibition [3] -3% | outcome [5] | outcome [6] | outcome [7] | outcome [8]

Cc1cccc2[nH]c(-c3cccc(-c4ccc(NC(=O)C(=O)c5cccn5C)cc4)c3)nc12
inactive: growth inhibition [1] 46% | inhibition [2] 45% | inhibition [3] -1% | outcome [5] | outcome [6] | outcome [7] | outcome [8]
active: growth inhibition [4] 101%

O=C(/C=C/c1ccc(Cl)c(Cl)c1)NCCCCCN1CCC(NC(=O)Nc2cccc(Cl)c2)CC1
active: inhibition [2] 52% | growth inhibition [4] 102%
inactive: growth inhibition [1] 13% | inhibition [3] -1% | outcome [5] | outcome [6] | outcome [7] | outcome [8]

Cc1cccc2c3c([nH]c12)C1(CCN(Cc2ccccc2)CC1)NC(C(=O)NCc1ccccc1)C3 (stereo not given)
active: growth inhibition [4] 81%
inactive: growth inhibition [1] 8% | inhibition [2] -4% | inhibition [3] -2% | outcome [5] | outcome [6] | outcome [7] | outcome [8]

CCCc1cc(NC2CCN(C)CC2)nc(Nc2ccc(F)cc2)n1
inactive: growth inhibition [1] 16% | inhibition [2] 20% | inhibition [3] -7% | outcome [5] | outcome [6] | outcome [7] | outcome [8]
active: growth inhibition [4] 95%

Cc1ccccc1Nc1nc(NCCc2ccccc2)nc2ccccc12
inactive: growth inhibition [1] 18% | inhibition [2] 32% | inhibition [3] -1% | outcome [5] | outcome [6] | outcome [7] | outcome [8]
active: growth inhibition [4] 82%

O=c1cc(NCCCNCc2cc3ccccc3s2)[nH]c2ccccc12
inactive: growth inhibition [1] -3% | inhibition [2] 3% | inhibition [3] -1% | outcome [5] | outcome [6] | outcome [7] | outcome [8]
active: growth inhibition [4] 89%

CN(C)CCCOc1cc(NC(=O)Nc2ccc(-c3ccncc3)c3ccccc23)ccc1I
inactive: inhibition [2] 46% | inhibition [3] 1% | outcome [5] | outcome [6] | outcome [7] | outcome [8]
active: growth inhibition [1] 97% | growth inhibition [4] 101%

c1cc(CN2CCCCC2)cc(OCCCNc2ccnc3ccccc23)c1
active: growth inhibition [1] 99% | growth inhibition [4] 100%
inactive: inhibition [2] 48% | inhibition [3] -1% | outcome [5] | outcome [6] | outcome [7] | outcome [8]

CN(CC(=O)Nc1cc(C(F)(F)F)ccc1-n1cncn1)Cc1nc2ccccc2s1
active: growth inhibition [1] 64% | growth inhibition [4] 87%
inactive: inhibition [2] 3% | inhibition [3] 0% | outcome [5] | outcome [6] | outcome [7] | outcome [8]

O=C(Nc1ccc2c(c1)OCO2)NC1CCN(c2ccnc(NCc3ccc(F)cc3)n2)CC1
active: growth inhibition [4] 88%
inactive: growth inhibition [1] 15% | inhibition [2] 33% | inhibition [3] 3% | outcome [5] | outcome [6] | outcome [7] | outcome [8]

O=C(CCOc1ccccc1)NCC1CCCO1 (stereo not given)
active: growth inhibition [4] 92%
inactive: growth inhibition [1] -11% | inhibition [2] -10% | inhibition [3] -3% | outcome [5] | outcome [6] | outcome [7] | outcome [8]

O=C(Cc1cccc(Cl)c1)N1CCc2cc3nccc(N4CCN5CCC[C@H]5C4)c3cc21
inactive: growth inhibition [1] 4% | inhibition [2] 14% | inhibition [3] 4% | outcome [5] | outcome [6] | outcome [7] | outcome [8]
active: growth inhibition [4] 96%

O=C(Nc1cccc(CN2CCCN(Cc3ccc(O)cc3)CC2)c1)c1cccc(C(F)(F)F)c1
inactive: inhibition [2] 9% | inhibition [3] 3% | outcome [5] | outcome [6] | outcome [7] | outcome [8]
active: growth inhibition [1] 71% | growth inhibition [4] 101%

COc1ccc(CCCON2C(N)=NC(N)=NC2(C)C)cc1
inactive: inhibition [3] -1% | outcome [5] | outcome [6] | outcome [7] | outcome [8]
active: growth inhibition [1] 94% | inhibition [2] 61% | growth inhibition [4] 95%

COc1ccc2nc(C)cc(NN=Cc3ccccc3)c2c1
active: growth inhibition [4] 80%
inactive: growth inhibition [1] 6% | inhibition [2] 4% | inhibition [3] 0% | outcome [5] | outcome [6] | outcome [7] | outcome [8]

COc1ccc(CNC(=O)c2cnc3c(O)cccc3c2Nc2cccc(NC(=O)c3ccc(F)cc3)c2)cc1
inactive: inhibition [3] 2% | outcome [5] | outcome [6] | outcome [7] | outcome [8]
active: growth inhibition [1] 65% | inhibition [2] 50% | growth inhibition [4] 91%

Oc1ccc(-c2ccccc2)cc1CN1CCCCC1
inactive: inhibition [2] 3% | inhibition [3] -1% | outcome [5] | outcome [6] | outcome [7] | outcome [8]
active: growth inhibition [1] 70% | growth inhibition [4] 93%

CCCC1(NC[C@@H](O)[C@H](Cc2ccccc2)NC(=O)c2cc(NCC)cc(N3CCCCS3(=O)=O)c2)CC1
inactive: inhibition [2] 1% | inhibition [3] 0% | outcome [5] | outcome [6] | outcome [7] | outcome [8]
active: growth inhibition [1] 98% | growth inhibition [4] 98%

O=C(/C=C/c1ccc(Cl)c(Cl)c1)N1CCN(C(=O)Nc2cccc(C(F)(F)F)c2)CC1
active: growth inhibition [1] 100% | inhibition [2] 53% | growth inhibition [4] 99%
inactive: inhibition [3] 4% | outcome [5] | outcome [6] | outcome [7] | outcome [8]

FC(F)(F)c1ccc(/C=C/c2cncnc2Nc2ccc3nc(Cc4ccccc4)[nH]c3c2)cc1
active: growth inhibition [1] 101% | growth inhibition [4] 100%
inactive: inhibition [2] 21% | inhibition [3] 1% | outcome [5] | outcome [6] | outcome [7] | outcome [8]

Cc1nnsc1C(=O)Nc1cccc(-c2ccc(-c3nc4ccc(F)cc4[nH]3)cc2)c1
active: growth inhibition [1] 89% | inhibition [2] 51% | growth inhibition [4] 100%
inactive: inhibition [3] 4% | outcome [5] | outcome [6] | outcome [7] | outcome [8]

Cc1cc(Cc2ccc(S(=O)(=O)c3cc4c(cc3O)CCN(C)CC4)cc2)ccc1Cl
inactive: growth inhibition [1] 12% | inhibition [2] 7% | inhibition [3] 0% | outcome [5] | outcome [6] | outcome [7] | outcome [8]
active: growth inhibition [4] 96%

COC(=O)c1cccc(CNCc2cccc(-c3cccc(-c4nc5c(C)cccc5[nH]4)c3)c2)c1
active: growth inhibition [4] 101%
inactive: growth inhibition [1] 47% | inhibition [2] -1% | inhibition [3] 3% | outcome [5] | outcome [6] | outcome [7] | outcome [8]

O=C1CCCN1CCCNCc1ccc(-c2cccc(-c3nc4ccc(F)cc4[nH]3)c2)cc1
inactive: growth inhibition [1] 8% | inhibition [2] 12% | inhibition [3] -1% | outcome [5] | outcome [6] | outcome [7] | outcome [8]
active: growth inhibition [4] 101%

CC1CN(Cc2cccc(F)c2)CCN1c1ccc(NC(=O)c2ccc(F)cc2)cc1 (stereo not given)
active: growth inhibition [1] 92% | growth inhibition [4] 96%
inactive: inhibition [2] -2% | inhibition [3] -2% | outcome [5] | outcome [6] | outcome [7] | outcome [8]

CS(=O)(=O)c1ccc(CNCc2cccc(-c3cccc(-c4nc5ccccc5[nH]4)c3)c2)cc1
inactive: growth inhibition [1] 47% | inhibition [2] 3% | inhibition [3] -7% | outcome [5] | outcome [6] | outcome [7] | outcome [8]
active: growth inhibition [4] 101%
